The results in this text go back to PubChem BioAssay (NCATS).

“And” between values parts separate entries of the source, which are not always exact repeats. Equal values may be shown once. Results filed as inconclusive are left out. A structure can be active in one record and inactive in another. The source made the active and inactive calls. Unless noted, calls come from the whole dose curve; as a rule, active = well fitted curve in the direction sought with a large enough effect; inconclusive = small, poorly fitted or top-dose-only effect, or another doubt; inactive = no such curve, though single readings can be large; an effect the other way counts as inactive or inconclusive.

The target of assay [1] is Calcium and integrin-binding protein 1 (Homo sapiens) (UniProt Q99828). The experiment in a line: Primary qHTS for Identification of Calcium Integrin Binding Protein 1 (CIB1) Competitor (AID 1508620).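 Note: GST tagged CIB1 binding a fluorescein labelled alphaIIb integrin peptide tracer; top concentration of the series differs between compounds.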 Put shortly:
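CIB1-GST (1 uM final) and compound incubated 15 min at room temperature before adding FITC-alphaIIb peptide tracer (100 nM final). Competition for binding read by fluorescence polarization (ex 480, em 540) after another 15 min at room temperature.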

Assay [2] can be described thus: Primary qHTS for small molecule stabilizers of the endoplasmic reticulum resident proteome: Secreted ER Calcium Modulated Protein (SERCaMP) assay (AID 1508630). The essentials:
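GLuc-SERCaMP-expressing SH-SY5Y cells, pretreated 16 h with compound, are challenged with thapsigargin to empty ER calcium stores; after 4 h, coelenterazine is added directly to the medium and luminescence is imaged.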
On the technique in general: In qHTS, concentration-response curves come from the screen itself.

Assay [3] can be described thus: A High-Content qHTS Against Drug Library for the Identification of Small Molecules that Inhibit DYT1 Early Onset Primary Dystonia-Associated Cell Pathology (AID 1645839; calls by dose curve; note: series mostly up to about 46 µM). Put shortly: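 In this high-content image screen, delE TorsinA mislocalization in inducible Flp-In 293 cells is scored as %pathology, with cell count serving as the counterscreen. Compound exposure lasts 48 h under tetracycline induction in reduced-serum medium.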

Assay [4] concerns the target Cytochrome P450 2D6 (Homo sapiens) (UniProt P10635). The experiment in a line: Cytochrome P450 family 2 subfamily D member 6 (CYP2D6) small molecule antagonists: luciferase biochemical (cell-free) qHTS assay (AID 1645840; active = well fitted curve in the direction sought with a large enough effect in the repeat runs; an effect the other way counts as inactive or inconclusive; note: nearly all actives have a fitted effect of over 55% in size; note: potency is the fitted concentration of half-maximal effect). The essentials:
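P450-Glo luminescent screen: recombinant CYP2D6 enzyme–proluciferin substrate mix preincubated with compound 10 min at room temperature, then NADPH regeneration added for 1 h at room temperature. Detection reagent added for 20 min; luciferin light read as relative luminescence units.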

The target in assay [5] is Cytochrome P450 2C9 (Homo sapiens) (UniProt P11712). Description: Cytochrome P450 family 2 subfamily C member 9 (CYP2C9) small molecule antagonists: luciferase biochemical (cell-free) qHTS assay (AID 1645842; active = well fitted curve in the direction sought with a large enough effect in the repeat runs; an effect the other way counts as inactive or inconclusive; note: nearly all actives have a fitted effect of over 55% in size; note: potency is the fitted concentration of half-maximal effect). Put shortly: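 Luminescence, after 20 min with luciferin detection reagent, reflected CYP2C9 turnover during a 1 h NADPH-driven reaction at 37C. Enzyme-substrate mix contained 0.4% bovine serum albumin and was preincubated with compound 10 min at room temperature.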
Chain of Cytochrome P450 2C9 (Homo sapiens) (P11712 whole entry, looked up): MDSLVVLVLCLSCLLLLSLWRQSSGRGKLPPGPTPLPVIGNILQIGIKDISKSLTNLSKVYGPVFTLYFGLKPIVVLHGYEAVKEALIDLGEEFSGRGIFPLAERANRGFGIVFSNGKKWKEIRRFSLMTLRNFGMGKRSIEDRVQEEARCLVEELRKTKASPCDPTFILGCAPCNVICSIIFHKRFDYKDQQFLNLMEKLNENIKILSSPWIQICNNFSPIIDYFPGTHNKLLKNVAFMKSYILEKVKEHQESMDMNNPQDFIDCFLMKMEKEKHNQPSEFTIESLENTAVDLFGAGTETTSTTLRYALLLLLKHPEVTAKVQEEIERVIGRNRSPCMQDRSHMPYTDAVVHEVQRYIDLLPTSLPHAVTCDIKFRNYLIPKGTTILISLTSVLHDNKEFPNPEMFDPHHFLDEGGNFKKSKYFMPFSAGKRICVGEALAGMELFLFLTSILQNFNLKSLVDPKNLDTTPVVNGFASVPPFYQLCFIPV

The nature of assay [6]: Primary qHTS for inhibitors of nuclear receptor binding SET domain protein 2 (NSD2) in an isogenic RCH-ACV NSD2 p.E1099K mutant (9B) (AID 1645876). Note: nearly all actives have a fitted effect of over 70% in size. Note: potency is the fitted concentration of half-maximal effect.
The nature of assay [7]: Primary qHTS for inhibitors of nuclear receptor binding SET domain protein 2 (NSD2) in an RCH-ACV wild type WT cells (2C) (AID 1645877). Note: nearly all actives have a fitted effect of over 70% in size. Note: potency is the fitted concentration of half-maximal effect.
Assay [8] addresses N-terminal Xaa-Pro-Lys N-methyltransferase 1 (Homo sapiens) (UniProt Q9BV86). Description: Confirmatory qHTS for Inhibitors of N-terminal methyltransferase 1 (NTMT1): MTaseGlo Assay (AID 1645874). Note: potency is the fitted concentration of half-maximal effect; nearly all actives have a fitted effect of over 65% in size. The essentials:
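Luminescent MTase-Glo read-out of SAH. 125 nM NTMT1, 100 uM SAM, 1 uM SPKRIA substrate, 30 min RT reaction after 15 min compound preincubation. Normalized to no-enzyme and DMSO controls; Hill fit.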

The target of assay [9] is Cytochrome P450 3A4 (Homo sapiens) (UniProt P08684). The experiment in a line: Cytochrome P450 family 3 subfamily A member 4 (CYP3A4) small molecule antagonists: luciferase qHTS assay (AID 1645841; active = well fitted curve in the direction sought with a large enough effect in the repeat runs; an effect the other way counts as inactive or inconclusive; note: nearly all actives have a fitted effect of over 45% in size). Put shortly: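 Luminescent CYP3A4 activity readout: compounds plus enzyme-substrate mix 10 min at room temperature, reaction started with NADPH regenerating system for 1 h, stopped with detection reagent, read after 20 min. Ketoconazole served as control.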
Chain of Cytochrome P450 3A4 (Homo sapiens) (P08684 whole entry, looked up): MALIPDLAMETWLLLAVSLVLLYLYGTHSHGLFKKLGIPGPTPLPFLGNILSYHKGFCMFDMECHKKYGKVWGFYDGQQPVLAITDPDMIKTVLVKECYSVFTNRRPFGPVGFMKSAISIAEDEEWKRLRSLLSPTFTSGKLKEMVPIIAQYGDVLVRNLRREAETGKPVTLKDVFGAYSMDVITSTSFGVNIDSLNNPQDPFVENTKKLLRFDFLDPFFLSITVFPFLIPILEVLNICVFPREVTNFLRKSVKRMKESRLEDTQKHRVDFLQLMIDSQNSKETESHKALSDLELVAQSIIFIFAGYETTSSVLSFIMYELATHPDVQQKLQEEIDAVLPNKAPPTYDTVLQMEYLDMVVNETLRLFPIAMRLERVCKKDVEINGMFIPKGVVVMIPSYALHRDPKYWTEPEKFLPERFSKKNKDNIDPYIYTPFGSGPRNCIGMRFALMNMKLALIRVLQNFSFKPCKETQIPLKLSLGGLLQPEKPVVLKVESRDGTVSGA

Chain of Calcium and integrin-binding protein 1 (Homo sapiens) (Q99828 whole entry, looked up): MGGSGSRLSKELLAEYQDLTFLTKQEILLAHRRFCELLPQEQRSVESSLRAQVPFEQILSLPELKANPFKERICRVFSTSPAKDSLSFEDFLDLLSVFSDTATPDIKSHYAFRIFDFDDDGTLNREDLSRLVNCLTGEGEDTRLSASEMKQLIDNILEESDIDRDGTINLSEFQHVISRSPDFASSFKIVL
Chain of Cytochrome P450 2D6 (Homo sapiens) (P10635 whole entry, looked up): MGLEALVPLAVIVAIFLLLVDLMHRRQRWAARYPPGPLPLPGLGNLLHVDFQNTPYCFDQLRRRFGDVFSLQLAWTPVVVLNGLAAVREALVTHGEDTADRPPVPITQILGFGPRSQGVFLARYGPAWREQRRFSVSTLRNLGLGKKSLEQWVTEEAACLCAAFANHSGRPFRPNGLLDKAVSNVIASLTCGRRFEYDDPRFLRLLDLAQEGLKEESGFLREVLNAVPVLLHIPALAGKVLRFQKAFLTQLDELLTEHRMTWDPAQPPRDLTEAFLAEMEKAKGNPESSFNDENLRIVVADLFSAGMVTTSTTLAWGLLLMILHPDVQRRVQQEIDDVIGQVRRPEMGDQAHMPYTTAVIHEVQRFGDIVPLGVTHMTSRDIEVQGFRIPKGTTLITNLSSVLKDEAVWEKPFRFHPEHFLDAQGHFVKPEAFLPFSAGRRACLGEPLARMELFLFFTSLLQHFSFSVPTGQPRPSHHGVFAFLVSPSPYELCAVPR
Chain of N-terminal Xaa-Pro-Lys N-methyltransferase 1 (Homo sapiens) (Q9BV86 whole entry, looked up): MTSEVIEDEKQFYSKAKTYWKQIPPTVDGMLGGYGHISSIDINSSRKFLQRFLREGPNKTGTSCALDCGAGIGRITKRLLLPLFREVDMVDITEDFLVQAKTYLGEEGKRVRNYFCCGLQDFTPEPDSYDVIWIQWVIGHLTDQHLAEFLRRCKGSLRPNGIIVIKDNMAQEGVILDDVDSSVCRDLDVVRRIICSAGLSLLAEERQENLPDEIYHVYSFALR

Take `O=C(O)CCNC(=O)c1ccc(N=Nc2ccc(O)c(C(=O)O)c2)cc1`: the Potency entry in assay [1], in [2], in [3], in assay [4], in [5] and in assay [6] was “inactive” throughout. In addition, in assay [7], the Potency entry was “inactive”.

`CCCOc1ccc2nc(NC(=O)OC)[nH]c2c1`: the Potency entry in assay [1], in [2], in assay [3], in [4] and in [5] was “inactive” in each case. Besides, the Potency in assay [6] was 411 nM (active) and 417 nM (active); in assay [7] it was 366 nM (active) and 263 nM (active).

For the compound `Cc1ccc(C(=O)c2cc(O)c(O)c([N+](=O)[O-])c2)cc1`, the Potency result in [1], in [2] and in assay [4] was “inactive” in each case. Further, in [5], the Potency was 5.49 µM (active).

`CCCCN(CCCC)CCC(O)c1cc2c(Cl)cc(Cl)cc2c2cc(C(F)(F)F)ccc12` (centres undefined): the Potency result in assay [1], in assay [2] and in assay [5] was “inactive” throughout. Also, the figures for the Potency in assay [4], in assay [6] and in [7] were 0.55 µM (active), 13.3 µM (active) and 16.6 µM (active), respectively.

In the case of `Nc1cccc2c1CN(C1CCC(=O)NC1=O)C2=O` (centres undefined), the Potency entry in assay [1], in assay [2], in [3], in assay [6] and in [7] was “inactive” throughout.

As for `COC1=C(OC)C(=O)C(CCCCCCCCCCO)=C(C)C1=O`, the Potency result in assay [1] and in assay [2] was “inactive” in each case. Also, the Potency was 3.89 µM (active) in [4]; 7.76 µM (active) in [5]; 11.9 µM (active) and 18.6 µM (active) in assay [6]; 9.44 µM (active) and 18.6 µM (active) in assay [7].

Turning to `O=c1oc2cc(O)ccc2s1`, the Potency result in [1], in assay [2], in assay [4] and in assay [5] was “inactive” each time. Also, the Potency in assay [6] and in assay [7] was 20.9 µM (active) each time.

In the case of `Nc1cc(C(Cl)=C(Cl)Cl)c(S(N)(=O)=O)cc1S(N)(=O)=O`, the Potency entry in assay [1], in [2], in [3], in assay [4], in assay [6] and in assay [7] was “inactive” throughout.

For `Cn1c(NCCN(CCO)CCCc2ccc([N+](=O)[O-])cc2)cc(=O)n(C)c1=O`, the Potency result in [1], in [2], in [3], in assay [5], in assay [6] and in assay [7] was “inactive” throughout.

As to `CC[C@]1(O)C[C@H]2CN(CCc3c([nH]c4ccccc34)[C@@](C(=O)OC)(c3cc4c(cc3OC)N(C=O)[C@H]3[C@@](O)(C(=O)OC)[C@H](OC(C)=O)[C@]5(CC)C=CCN6CC[C@]43[C@@H]65)C2)C1`, the Potency result in assay [1], in [2], in [3] and in [5] was “inactive” throughout. The Potency in assay [6] was 7.5 nM (active) and 59 nM (active); in [7], 6.7 nM (active) and 29.5 nM (active).

As to `CC1Cc2ccccc2N1NC(=O)c1ccc(Cl)c(S(N)(=O)=O)c1` (centres undefined), the Potency entry in assay [1], in [2], in [4], in assay [5], in assay [6] and in assay [7] was “inactive” throughout.

For `CCOC(=O)c1c(C)n(C)c2ccc(O)cc12`, the Potency result in assay [1], in [2], in [3], in [5], in assay [6] and in assay [7] was “inactive” each time.

In the case of `CCCCCCCCOc1ccccc1C(=O)Nc1ccc(C(=O)OCC[N+](C)(CC)CC)cc1`, the Potency entry in [1] and in assay [2] was “inactive” throughout. Also, the values for the Potency in assay [4], in assay [5] and in assay [8] were 17.4 µM (active), 1.55 µM (active) and 47.8 µM (active), respectively.

As to `Nc1ccc(S(N)(=O)=O)cc1`, the Potency entry in [1], in assay [2], in assay [3], in [6] and in assay [7] was “inactive” in each case.

For `c1ccc2[nH]c(-c3cscn3)nc2c1`, the Potency entry in assay [1], in assay [2], in assay [3], in assay [5] and in [6] was “inactive” throughout. Also, the Potency result in assay [7] is “inactive and 13.2 µM (active)”.

Turning to `NS(=O)(=O)c1cc(C(=O)O)c(NCc2ccco2)cc1Cl`, the Potency result in assay [1], in assay [2], in assay [3], in assay [6] and in [7] was “inactive” in each case.

Consider `CC(S)C(=O)NCC(=O)O` (centres undefined), for which the Potency result in [1], in [2], in assay [3], in assay [4], in assay [5] and in assay [6] was “inactive” in each case. Moreover, the Potency entry in assay [7] was “inactive”.

Take `Cc1cc(=O)oc2cc(O)ccc12`: the Potency entry in assay [1], in assay [2], in assay [3], in [4], in assay [5] and in assay [6] was “inactive” throughout. The Potency entry in [7] was “inactive”.

On to `Oc1ccc(OCc2ccccc2)cc1`, for which the Potency entry in assay [1], in assay [2] and in assay [3] was “inactive” in each case. The Potency in assay [4] was 15.5 µM (active); in [6], “inactive and 2.63 µM (active)”; in assay [7], “inactive and 4.68 µM (active)”.

As to `Cc1cc(=O)c2c(O)c3c(O)cc(=O)c4c3c3c(cc(O)c1c23)C(C)(C)C=4O`, the Potency entry in assay [1], in assay [2], in assay [4], in [5] and in assay [6] was “inactive” throughout. In addition, the outcome in assay [9] was inactive.

In the case of `CC(=O)Nc1ccc(O)cc1`, the Potency entry in assay [2], in [3], in assay [4] and in assay [5] was “inactive” each time.

Take `CCN(CC)CCOc1ccc(Nc2ncc3cc(-c4c(Cl)cccc4Cl)c(=O)n(C)c3n2)cc1`: the Potency entry in [1] and in [2] was “inactive” throughout. Also, the Potency in [6] is 0.417 µM (active); in assay [7] it was 0.468 µM (active).

Turning to `CN(C)c1ccc2nc3ccc(=[N+](C)C)cc-3sc2c1`, the Potency entry in assay [2] was “inactive”. The Potency in assay [6] was 1.32 µM (active) and 2.37 µM (active); in assay [7] it was 1.32 µM (active) and 2.37 µM (active).
